What all share (experiment): NCI-60 one-dose screen, 48 h (100 = growth as untreated, 0 = no growth, -100 = all killed)
What all share (settings): 10 µM unless noted

Test [1] concerns T-47D breast.
The subject of test [2] is BT-549 breast.
Test [3] concerns MDA-MB-435 melanoma.
Test [4] has as its system SW-620 colon.
Test [5] has as its system MCF7 breast.
In test [6] the test system is HCT-116 colon.
Test [7] has as its system HCC-2998 colon.
For test [8], the system named is KM12 colon.

This passage reports growth results from PubChem BioAssay (NCI).

Each structure is given as a SMILES string. Compounds without any hit were thinned out: in the full panel of roughly 83,000, 20% have a hit.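 Method: cells in 96-well plates; compound added at one concentration; 48 h incubation; percent growth measured; values under 10 scored active.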 Unmarked numbers belong to inactive results. Active and inactive are the calls of the source.

As for `CCCCCCCCCCCCCC[N+](C)(C)CCCCCCCCCCCCCC`, the growth was 57.5% in test [1]; 92.3% in test [2]; 39.4% in test [3]; 76% in test [4]; 77.3% in test [5]; 51.4% in test [6]. Besides, the growth in test [7] was 62.1%; in test [8], 76.2%.
With `CN=C1C=C/C(=N/N=c2/ccn(O)cc2C)C=C1C`, the growth in test [1] is 90.1%; in test [2], 107%; in test [3], 102%; in test [4] it was 98.5%; in test [5], 81%; in test [6], 90.9%. Also, the growth in test [7] is 91.7%; in test [8] it was 109%.
On to `COc1ccc2c(c1)CCCC21C(=O)Nc2ccccc21` (stereo not drawn), for which the growth in test [1] is 85.2%; in test [2] it was 101%; in test [3], 101%; in test [4], 107%; in test [5] it was 95.7%; in test [6] it was 102%. Moreover, the growth in test [7] is 112%; in test [8], 97.5%.
As to `Clc1ncnc2scc(C3COc4ccccc4O3)c12` (stereo not drawn), the growth in test [1] is 78.2%; in test [2] it was 70%; in test [3], 97.5%; in test [4], 93.3%; in test [5] it was 76.7%; in test [6], 86.2%. In addition, the growth in test [7] is 87.7%; in test [8] it was 104%.
Turning to `N#Cc1nc(-c2cccc(Br)c2)cc(-c2ccc(Nc3nc(N4CCCCC4)nc(N4CCCCC4)n3)cc2)c1N`, the growth is -52.6% (active) in test [1]; -69.5% (active) in test [2]; -91.7% (active) in test [3]; -42.3% (active) in test [4]; 6.98% (active) in test [5]; -60.4% (active) in test [6]. Also, the figures for the growth in test [7] and in test [8] were 18.2% and -1.24% (active), respectively.
As to `CC1=C(O)C(=O)C(c2c(C)cc(C)c(Br)c2C)=C(O)C1=O`, the growth in test [1] was 83.3%; in test [2] it was 73.1%; in test [3], 73.2%; in test [4], 85.5%; in test [5], 56.5%; in test [6] it was 54.4%. Also, the growth in test [7] was 63%; in test [8], 67.7%.
Turning to `O=C(NCCNC(=O)c1cc(S(=O)(=O)NCCc2ccccc2)c(O)c(O)c1O)c1cc(S(=O)(=O)NCCc2ccccc2)c(O)c(O)c1O`, the growth is 84.1% in test [1]; 48.8% in test [2]; 35.2% in test [3]; 54.7% in test [4]; 34.9% in test [5]; 33.5% in test [6]. Further, the figures for the growth in test [7] and in test [8] were 38.6% and 34.1%, respectively.
On to `CCCc1n(Cc2ccc3ccccc3n2)cc[n+]1Cc1ccc2ccccc2n1`, for which the growth is 7.17% (active) in test [1]; 13.9% in test [2]; 7.6% (active) in test [3]; 36.7% in test [4]; 15.3% in test [5]; 22.9% in test [6]. Also, the figures for the growth in test [7] and in test [8] were 26.2% and 15.7%, respectively.
Turning to `O=c1[nH]c2cc(Cl)c(Cl)cc2o1`, the growth in test [1] was 121%; in test [2], 132%; in test [3], 103%; in test [4], 98.9%; in test [5], 105%; in test [6], 98.9%. The growth in test [7] was 117%; in test [8], 111%.
`OC(c1cc(-c2ccc(C(F)(F)F)cc2)nc(-c2ccc(C(F)(F)F)cc2)c1)C1CCCCN1` (stereo not drawn): the growth was -67.9% (active) in test [1]; -79% (active) in test [2]; -58.3% (active) in test [3]; -70.5% (active) in test [4]; -80.8% (active) in test [5]; -77.3% (active) in test [6]. Moreover, the growth in test [7] is -70.8% (active); in test [8], -87.7% (active).
Consider `CC(C)c1ccc(Cn2ccc3c4c(N)nc(NC5CC5)nc4ccc32)cc1`, for which the growth in test [1] was -54.8% (active); in test [2], -71.2% (active); in test [3] it was -97% (active); in test [4], -82.6% (active); in test [5], -82% (active); in test [6], -82.8% (active). In addition, the values for the growth in test [7] and in test [8] were -78.6% (active) and -79.2% (active), respectively.
For `COc1cc(NC(C)CCCN)c2ncccc2c1Sc1ccc(Cl)cc1` (stereo not drawn), the growth in test [1] was 58.7%; in test [2], 90.9%; in test [3] it was 55.7%; in test [4], -69.1% (active); in test [5], 26%; in test [6], 23.9%. Moreover, the growth in test [7] was 12.3%; in test [8] it was 34.4%.
As to `O=C(Oc1c(Cl)c(Cl)c(Cl)c(Cl)c1Cl)C1CCCN1C(=O)OCc1ccccc1` (stereo not drawn), the growth in test [1] was 2.01% (active); in test [2], 54.9%; in test [3] it was 84.2%; in test [4] it was 22.2%; in test [5] it was 29.6%; in test [6], 15.9%. Also, the growth in test [7] is 49.1%; in test [8] it was 23.6%.
Consider `[Ag].[Ag].[NH-]S(=O)(=O)c1ccc(N=Nc2cc(N=Nc3ccc(S([NH-])(=O)=O)cc3)c3c(NC(=O)C(Cl)Cl)cccc3c2OC(=O)C(Cl)Cl)cc1.[c-]1nccs1.[c-]1nccs1`, for which the growth was 7.8% (active) in test [1]; 104% in test [2]; 87.2% in test [3]; 58.7% in test [4]; 50.8% in test [5]; 65.4% in test [6]. The growth was 99.1% in test [7] and 80.9% in test [8].
For `COc1c(C(=O)/C=C/c2ccc(C)o2)c(O)cc2occc12`, the growth was 66.6% in test [1]; 67.5% in test [2]; -28.3% (active) in test [3]; 32.1% in test [4]; 38.5% in test [5]; 52.8% in test [6]. Further, the growth in test [7] was 79.4%; in test [8], 45.4%.
Take `COc1ccc2[nH]cc(/C=C3\C(=O)Nc4ccccc43)c2c1`: the growth in test [1] is 36.6%; in test [2], 48.5%; in test [3], -41.6% (active); in test [4] it was 11.4%; in test [5], 16.3%; in test [6] it was 17.9%. Besides, the growth in test [7] was 36%; in test [8], 13.7%.
